Source: PubChem BioAssay
ALR inh – blocks human ALR sulfhydryl oxidase activity; P55789; purified ALR, DTT oxidation, H2O2 HRP-luminol luminescence; inhibition, % (concentration not given with the values); 290,000 tested, 3.8% active;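 active = mean replicate inhibition above about 79%, with every replicate also reaching it, limit read from the data; inconclusive = only one of the two criteria met; inactive = mean below limit and not every replicate reaching it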
Target sequence (P55789 whole entry, looked up): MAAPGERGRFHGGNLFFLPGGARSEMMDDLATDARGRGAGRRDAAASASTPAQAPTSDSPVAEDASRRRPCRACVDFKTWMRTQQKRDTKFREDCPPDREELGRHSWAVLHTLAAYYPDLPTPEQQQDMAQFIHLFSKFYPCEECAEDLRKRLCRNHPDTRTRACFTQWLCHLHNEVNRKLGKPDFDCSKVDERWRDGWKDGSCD
PP1 counter – blocks human PP1-alpha phosphatase, a PP5 counter-screen; AID 2235; inhibition, % at 6.7 µM; 320,000 tested, 0.9% active; purified PP1alpha, OMFP fluorescence;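 active = inhibition above the mean inhibition of all tested compounds plus 3 SD, computed separately for each screening campaign, cut at about 15% in these data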
PP5 inh – PP5 (human) phosphatase inhibition. P53041. purified PP5c, OMFP substrate fluorescence. inhibition, % at 6.7 µM. 320,000 tested, 0.18% active. AID 1987;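 active = inhibition above the campaign's mean inhibition across all tested compounds plus 3 SD, cut at about 9.5% in these data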;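 note: 0% = DMSO only and 100% = 100 µM cantharidin control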
CSC inhib – cancer stem cell inhibition; 300,000 tested, 1.1% active; inhibition, % at 7.5 µM; cancer stem cell-like cells viability, luminescence; in the data active = inhibition above about 75%; inconclusive = no clear call, values can overlap the other calls; tested in HMLE shEcad cells
Calb FLC – C. albicans growth modulation with fluconazole; 300,000 tested, 0.57% active; growth inhibition, % (no concentration beside the values); C. albicans CaCi-2 (fluconazole-resistant clinical isolate) + fluconazole, Alamar Blue growth, 48 h;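 active = growth inhibition above about 58% in most replicates, limit read from the data, passing the limit was not always enough; inconclusive = exactly half the replicates above a set limit; inactive = most replicates below a set limit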;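 note: all wells also contain fluconazole at 8 µg/ml as a sub-toxic cotreatment; 0% = median of DMSO wells and 100% = median of geldanamycin control wells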
Starred values were filed as active, the others as inactive; ? = inconclusive; . = no result given. In the library only some 5.4% were active in any assay of this set; here they are far more common.

SMILES	ALR inh	PP1 counter	PP5 inh	CSC inhib	Calb FLC
O=Cc1c(Sc2ccccn2)nc2ccccn2c1=O	97.5*	-5.1	0.3	8.0	-6.8
COC(=O)CSc1ncc(OC)c(OC)n1	34.4	-0.2	2.9	-0.8	-4.0
CCOC(=O)c1cccc(NS(=O)(=O)c2ccc(NC(C)=O)cc2)c1	1.2	2.0	0.8	7.7	0.6
Cc1nc2ccc(C(=O)O)cc2c2c1CC(C)S2 (centres undefined)	99.5*	5.1	0.7	-14.1	12.5
C/C(=N\Nc1ccc(Cl)cc1)c1ccccn1	99.7*	1.1	4.4	26.0	3.4
COCCn1c(Cc2ccccc2)nnc1SCC(=O)N(C)C	-0.4	0.5	1.2	4.2	-3.8
O=C(c1cc(-c2ccc(Cl)cc2)n(-c2ccc(Cl)c(Cl)c2)n1)N1CCOCC1	-4.8	-0.7	1.1	7.6	-4.7
O=C(NCCCN1CCN(c2cccc(Cl)c2)CC1)C1(S(=O)(=O)c2ccc(Cl)cc2)CC1	.	2.4	1.5	0.5	13.4
Cc1cc([N+](=O)[O-])ccc1N1C(=O)c2ccc(C(=O)Nc3ccccc3C(=O)O)cc2C1=O	97.5*	1.5	-2.0	3.6	-2.4
CN1CC(=O)N(CC(=O)Nc2ccc(N(C)C)cc2)c2ccccc2C1=O	98.9*	0.8	2.2	-11.9	4.5
COc1ccccc1N1C(=O)CC(Nc2ccc(N3CCOCC3)cc2)C1=O (centres undefined)	99.5*	-1.7	4.3	.	7.5
NNC(=O)c1cc(O)c(O)c(O)c1	98.6*	-1.8	2.5	9.1	95.2*
Cc1ccccc1OCC(=O)NCC(=O)OCC(=O)c1ccc([N+](=O)[O-])cc1	96.6*	0.0	4.1	0.9	-1.0
Oc1cccc(Nc2nc(NCC3CCCO3)c3ccccc3n2)c1 (centres undefined)	99.7*	8.9	-4.8	7.2	21.3
Cc1cccc(N2CCN(C(=O)Cc3ccc(-n4c(=O)[nH]c5ccsc5c4=O)cc3)CC2)c1C	-0.3	2.9	0.6	.	-0.6
CCC(=O)N1CCc2cc(S(=O)(=O)CCC(=O)Nc3ccc(F)c(F)c3)ccc21	97.8*	-3.4	-0.8	-11.7	-0.7
CC(=O)n1c2ccccc2c2nc(NC(C)C)sc21	99.4*	-1.1	-1.1	11.2	-1.9
Cn1nc(C(C)(C)C)cc1C(=O)NNC(=O)c1ccc(C(F)(F)F)cc1	-1.9	1.6	-0.4	-6.8	-0.6
O=[N+]([O-])c1ccc(O)c2ncccc12	.	14.5	3.7	82.2*	98.9*
Cc1cc(C)cc(SCc2noc(C(=O)NC(C)C)c2C(=O)NC(C)C)c1	.	0.9	5.0	-4.5	-4.6
CCCCOc1ccc(C(=O)Nc2ccc(N3CCN(C(=O)C(C)C)CC3)cc2)cc1	2.5	3.0	1.2	.	-2.6
C(=N\Nc1nc2ccccc2[nH]1)/c1ccc2ncccc2c1	12.7	-0.2	-0.5	79.2*	-0.6
O=C(c1ccc2ccccc2c1)N1CCN(c2ccc(O)cc2)CC1	.	-0.2	0.4	26.6	?
CC1=C(C(=O)OC2CCCCCCC2)C(c2cccc(O)c2)NC(=O)N1 (centres undefined)	18.9	-0.2	4.9	-3.4	7.3
CCN(CC)S(=O)(=O)c1cccc(NC(=O)CC2CCCC2)c1	.	-0.3	-0.2	-4.5	-0.9
SMILES	ALR inh	PP1 counter	PP5 inh	CSC inhib	Calb FLC
CC(C)(C)OC(=O)NCCCC[C@H](NC(=O)c1nc[nH]c1C(=O)NC(c1ccccc1)c1ccccc1)C(=O)OC(C)(C)C	7.1	10.6	3.4	34.7	-1.8
O=c1c2ccccc2nc(/C=C/c2ccc(Br)cc2)n1CCCO	-12.8	0.2	3.1	24.6	-11.8
CCC(C)C(=O)Nc1nc(C)c(-c2csc(Nc3ccccc3OC)n2)s1 (centres undefined)	15.4	1.3	2.8	52.5	4.9
Cc1ccccc1C(=O)N1CCN(c2ccc(NC(=O)c3ccc([N+](=O)[O-])o3)cc2)CC1	-211.8	-2.2	-0.1	90.9*	-13.9
Cc1ccc(-c2cc(C(=O)N3N=C(C(F)F)CC3(O)C(F)F)c3ccccc3n2)cc1C (centres undefined)	-4.5	4.6	4.7	98.4*	5.8
COc1cccc(N2CCN(C(=O)c3[nH]c(C)c(C(C)=O)c3C)CC2)c1	54.1	0.5	0.7	-9.3	0.9
Cc1ccc(NC2CCCN(C(=O)c3ccnc(Cl)c3)C2)cc1C (centres undefined)	96.1*	-1.5	0.7	5.2	32.7
COC(=O)c1ccc(-c2noc(CN(C)Cc3ccncc3C)n2)cc1	-19.8	2.4	-0.6	-5.5	-12.1
Clc1cc2cccnc2c2ncccc12	.	9.8	1.4	121.5*	.
COc1ccc(/C=C2\CCCc3c2nc2ccccc2c3C(=O)O)cc1OC	-22.3	-2.2	0.0	-2.9	-0.4
CN(C)c1ccc(NC(=O)N2CCOCC2)cc1	99.0*	2.5	-0.2	3.6	-2.0
O=C1c2ccccc2C2=Nc3ccccc3SC(c3cccc(F)c3)C12 (centres undefined)	.	6.6	5.3	5.5	-1.5
